These results are taken from PubChem BioAssay AID1445 (SRMLSC, 2008).

In all, about 220,000 compounds went through this assay and about 910 (0.41%) were called active. The entries come from a sample that favours actives as a whole. Results with a measured potency or affinity are listed apart. Values without a mark were called inactive.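 The calls were made as follows: active = primary inhibition above the hit cutoff, then over 50% inhibition at one or more dose response concentrations (cut at about 23% in these data, passing the limit was not always enough); inconclusive = conflicting primary data, or primary hits not chosen for dose response; inactive = low primary inhibition, or under 50% at every dose.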

Chain of Aminopeptidase N (Plasmodium falciparum (isolate 3D7)) (O96935 whole entry, looked up): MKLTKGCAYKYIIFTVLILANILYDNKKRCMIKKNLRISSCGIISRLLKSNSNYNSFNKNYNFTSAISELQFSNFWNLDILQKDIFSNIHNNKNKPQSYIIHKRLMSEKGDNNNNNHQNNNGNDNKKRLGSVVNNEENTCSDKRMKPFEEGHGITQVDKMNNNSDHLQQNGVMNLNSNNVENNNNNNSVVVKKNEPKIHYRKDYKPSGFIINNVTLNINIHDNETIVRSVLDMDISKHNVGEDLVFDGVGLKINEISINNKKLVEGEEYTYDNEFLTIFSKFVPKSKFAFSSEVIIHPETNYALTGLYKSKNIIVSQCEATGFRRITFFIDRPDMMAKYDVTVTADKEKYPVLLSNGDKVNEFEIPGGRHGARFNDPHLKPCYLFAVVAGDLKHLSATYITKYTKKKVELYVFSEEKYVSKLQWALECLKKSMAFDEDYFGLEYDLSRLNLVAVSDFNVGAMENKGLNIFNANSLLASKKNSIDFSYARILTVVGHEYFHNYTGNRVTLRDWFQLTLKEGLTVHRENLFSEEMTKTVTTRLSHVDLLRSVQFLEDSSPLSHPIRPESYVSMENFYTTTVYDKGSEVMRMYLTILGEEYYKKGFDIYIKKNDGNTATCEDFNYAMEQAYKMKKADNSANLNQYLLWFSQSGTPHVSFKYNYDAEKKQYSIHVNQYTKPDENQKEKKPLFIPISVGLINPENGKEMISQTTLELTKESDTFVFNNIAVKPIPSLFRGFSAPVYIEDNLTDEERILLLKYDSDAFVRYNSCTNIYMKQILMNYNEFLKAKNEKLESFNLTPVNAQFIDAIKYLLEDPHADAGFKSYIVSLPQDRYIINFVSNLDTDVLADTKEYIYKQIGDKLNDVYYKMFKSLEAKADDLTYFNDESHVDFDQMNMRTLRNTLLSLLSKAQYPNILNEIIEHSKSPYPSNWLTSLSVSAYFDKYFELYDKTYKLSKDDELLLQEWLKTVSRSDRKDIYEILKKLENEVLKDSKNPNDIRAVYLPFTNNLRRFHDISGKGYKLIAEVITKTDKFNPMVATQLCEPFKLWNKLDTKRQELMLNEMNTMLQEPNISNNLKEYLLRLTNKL

This test addresses Aminopeptidase N (Plasmodium falciparum (isolate 3D7)) (UniProt O96935). Kind of test: malaria alanyl aminopeptidase activity blockers – biochemical, fluorogenic H-Leu-NHMec substrate, 1536-well (AID 1445).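 Also: plate controls were DMSO full reaction for no effect and no enzyme background for full effect.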 The conditions noted are these: recombinant M1AAP, H-Leu-NHMec fluorogenic kinetic assay; at 30 µM, active compounds read high unless noted.
Broadly, the inhibition is the change of the read-out against control, counted positive when it falls. Take `Cc1cccc2cc(CN(C(=O)c3cnccn3)C3CCCCC3)c(Cl)nc12`: the inhibition was 5.74%. For `C=CCOC(=O)c1[nH]c2c(c1C)C(=O)CC(c1ccco1)C2` (stereo unspecified), the inhibition was 9.27%. As to `O=C(c1ccco1)N1CCN(C(c2ccccc2Cl)c2nnnn2Cc2cccs2)CC1` (stereo unspecified), the inhibition was 1.56%. The value for `Cc1ccc2nc(-c3ccc(NC(=O)COCC(=O)O)cc3)sc2c1` was 14.2%. With `COc1ccc(C=O)cc1OS(=O)(=O)c1ccc(NC(C)=O)cc1`, the inhibition was 4.39%. Consider `CCC(CC)c1nnc(NC(=O)c2ccc3ccccc3n2)s1`, for which the inhibition is 44%. The value for `O=c1[nH]ncc(N2CCCCCC2)c1Cl` was 5.89%; that for `CC(C)CN1C(=O)/C(=C/c2c(N3CCc4ccccc4C3)nc3ccccn3c2=O)SC1=S` was 2.88%; that for `Cc1nc(NC2=NCN(CCCN3CCOCC3)CN2)nc2c(C)cccc12` was 29.4% (active). For `CN(C)c1ccc(/C=C2\C(=N)N3C(=NC2=O)Sc2cc(S(C)(=O)=O)ccc23)cc1`, the inhibition is 12.4%. In the case of `CCCC(=O)OCC(=O)Nc1ccc2c(c1)OCO2`, the inhibition was -0.89%. For `CCOC(=O)C(NC(=O)c1ccccc1Cl)(Nc1ccc(C)c(C)c1)C(F)(F)F` (stereo unspecified), the inhibition was 3.71%. For the compound `CCOC(=O)c1[nH]c2ccc(OC)cc2c1NC(=O)c1cccc(OC)c1`, the inhibition is 3.82%. For `COc1ccc(OC)c(NC(=S)NCc2cccnc2)c1`, the inhibition is 4.71%.

Consider `C=CCc1cccc(/C=N/NC(=O)c2ccccc2Br)c1O`, for which the inhibition is -2.15%. Then `O=C(NCCc1nc2ccccc2[nH]1)/C(=C/c1ccc2c(c1)OCO2)NC(=O)c1ccccc1Cl`, with 4.92%.

For the compound `O=C(N/N=C/c1ccco1)c1cccc(N2CCCC2=O)c1`, the inhibition was 2.43%. For `COc1cc(/C=N/NC(=O)c2cccc(NC(=O)c3ccccc3Cl)c2)ccc1O`, the inhibition is 21.6%. The value for `C=CCn1c(CCNC(=O)c2ccccc2F)nnc1SCC(=O)Nc1nc(C)cs1` was -1.07%; that for `Cc1ccc(C(=O)Oc2cc(N)n(S(=O)(=O)c3ccc(C)cc3)n2)cc1` was -3.58%; that for `O=C(O)CSc1nc(-c2ccccc2)nc2c1oc1ccccc12` was 8.15%.

Turning to `C=CCn1c(SCC(=O)NC23CC4CC(CC(C4)C2)C3)nc(O)cc1=O`, the inhibition is 24.7% (active). Consider `CCOC(=O)Cc1nnc(NC(=O)CSc2nnc3c4ccccc4n(C)c3n2)s1`, for which the inhibition was 14%. As for `COc1ccc2c(c1)C(=O)N(c1ccccc1OC)C(=O)C2(C)C`, the inhibition is 11.7%. As to `CC1(C)NC(=O)N(CC(O)COc2cccc(F)c2)C1=O` (stereo unspecified), the inhibition was 7.39%. Then `Cn1nc(-c2ccc(Cl)cc2)cc1NC(=O)CCCC(=O)O`, with -1.87%; and `N#C/C(=N\Nc1ccccc1Cl)C(=O)c1ccccc1`, with 12.7%; and `O=C(COc1ccc(Br)cc1CO)Nc1ccccc1`, with 9.17%. On to `CC1(C)CC(=O)C2=C(C1)Nc1ccccc1NC2c1ccccn1` (stereo unspecified), for which the inhibition was 8.61%. Then `COCCCNC(=O)c1ccccc1Sc1ccc(NC(C)=O)nc1`, with 2.96%; and `COc1cccc(C(C(=O)NC2CCCC2)N(C(=O)c2ccco2)C2CC2)c1OC` (stereo unspecified), with 11%; and `O=C(OCn1nnc2ccccc2c1=O)c1cc(-c2ccccc2Cl)nc2ccccc12`, with 12.3%.

Regarding `O=C(OCc1cc([N+](=O)[O-])cc2c1OCOC2)c1ccc2ccccc2n1`, the inhibition is -2.61%. The value for `Cc1ccc(-c2csc3ncn(CC(=O)N4CCOCC4)c(=O)c23)cc1C` was 16.1%; that for `Cc1cc(C)n(CC(=O)N/N=C/c2cc([N+](=O)[O-])ccc2O)n1` was 31.6%; that for `Cc1sc2ncnc(SCC(=O)N3CCC(c4noc5ccc(F)cc45)CC3)c2c1C` was 1.38%. For `O=C(CCC1CCCC1)N1CCN(C(=O)COc2ccccc2)CC1`, the inhibition was 21.1%. Take `COc1cc(Cl)c(C)cc1NC(=O)c1ccc2c(SCC(=O)O)c3c(nc2c1)CCCC3`: the inhibition is 39.2%. With `C=CCOC(=O)c1cc(-c2ccc(/C=C3\C(=O)NC(=O)C(C#N)=C3C)o2)ccc1Cl`, the inhibition was 46.9% (active).

On to `COCCn1c(-c2ccco2)nc2nc3ccccc3nc21`, for which the inhibition was 22.9%.

With `CSc1cccc(NCc2ccc([N+](=O)[O-])cc2)c1`, the inhibition is 7.42%. The value for `O=C(NC(=S)NC1C2CC3CC(C2)CC1C3)C12CC3CC(CC(C3)C1)C2` (stereo unspecified) was 5.47%; that for `CC1(NC(=S)NCCCCCCNC(=S)NC2(C)CCS(=O)(=O)C2)CCS(=O)(=O)C1` (stereo unspecified) was -1.81%. Turning to `CSC(=NC#N)N1CCN(c2ccc([N+](=O)[O-])cc2)CC1`, the inhibition is 8.93%.

On to `CCCn1c(=N)c(C(=O)NCC2CCCO2)cc2c(=O)n3cccc(C)c3nc21` (stereo unspecified), for which the inhibition is 7.23%. As for `O=C(CNC(=O)c1ccc(F)cc1)Nc1ccccc1C(F)(F)F`, the inhibition was -1.13%. As to `C=CCn1c(SCc2c(C(=O)OC)sc(N)c2C(=O)OC)nnc1-c1ccc(Br)cc1`, the inhibition was 6.79%. The value for `O=C(CNC(=S)N(Cc1ccccc1)Cc1cccnc1)NCCc1ccccc1` was -4.94%. Then `O=C(O)CCC(=O)NNC(=O)c1cccc(Cl)c1`, with 8.54%.

As to `CC(/C=N/Nc1nc(N2CCCCC2)nc(N2CCCCC2)n1)=C\c1ccccc1`, the inhibition was 5.4%. Regarding `O=C(Cn1nnc(-c2ccccc2)n1)N/N=C/c1cccc([N+](=O)[O-])c1O`, the inhibition is 7.92%. In the case of `COc1cc2c(cc1OC)-c1cc(Nc3ccccc3)nc(=O)n1CC2`, the inhibition is 11.4%. The value for `Nc1nc(NC(=O)c2ccccc2Cl)nn1-c1ccccc1` was -0.99%; that for `CC(=O)Cc1nsc(NC(=O)c2ccc(Br)o2)n1` was 0.84%. `CCN(CC)C(=O)C1CCCN(Cc2ccc(OC)c(C)c2)C1` (stereo unspecified): the inhibition is -5.17%. Consider `CN(C)CC(C)(C)CNC(=S)Nc1ccc(S(=O)(=O)N2CCOCC2)cc1`, for which the inhibition was 2.96%. For the compound `CC(=O)NCc1cc(-c2nn(C)c(=O)c3ccccc23)ccc1C`, the inhibition is 12.1%. In the case of `C/C(CC(=O)Nc1ccccc1C)=N\NC(=O)Cc1csc(N)n1`, the inhibition was 5.41%. On to `Cc1cc2oc(=O)c3c(c2cc1OCc1nn[nH]n1)CCCC3`, for which the inhibition was 10.1%. `CCn1c(C)nc2cc(C(=O)NNC(=S)Nc3ccc(Cl)cc3)ccc21`: the inhibition was -13.2%.

For the compound `Cc1ccc(CSc2ncccc2C(=O)O)cc1`, the inhibition is 1.82%.
